Results taken from PubChem BioAssay (EPA / NIEHS).
Several values for one entry are separate records, joined by “and”; a condition that tells them apart may be missing. Equal values may be shown once. Records with an inconclusive call do not appear. More than one record can exist for a structure, and the calls need not agree. Activity calls are given as the source filed them. The calls were made as follows: active = hit-call score of the fitted dose curve at least 0.9, where 1 is the maximum; inconclusive = response in the unintended direction; inactive = score below 0.9.

Tests used:
[1] = target: zebrafish Estrogen Receptor (ER1), esr1 (gene 259252) (UniProt P57717); experiment: ATG_zfER1_XSP2: Attagene TRANS-FACTORIAL Multi-Species (XSP2) HepG2 Assay for zebrafish Estrogen Receptor (ER1) (AID 2283816)
Chain of zebrafish Estrogen Receptor (ER1), esr1 (gene 259252) (P57717 whole entry, looked up, the tested form may be a part): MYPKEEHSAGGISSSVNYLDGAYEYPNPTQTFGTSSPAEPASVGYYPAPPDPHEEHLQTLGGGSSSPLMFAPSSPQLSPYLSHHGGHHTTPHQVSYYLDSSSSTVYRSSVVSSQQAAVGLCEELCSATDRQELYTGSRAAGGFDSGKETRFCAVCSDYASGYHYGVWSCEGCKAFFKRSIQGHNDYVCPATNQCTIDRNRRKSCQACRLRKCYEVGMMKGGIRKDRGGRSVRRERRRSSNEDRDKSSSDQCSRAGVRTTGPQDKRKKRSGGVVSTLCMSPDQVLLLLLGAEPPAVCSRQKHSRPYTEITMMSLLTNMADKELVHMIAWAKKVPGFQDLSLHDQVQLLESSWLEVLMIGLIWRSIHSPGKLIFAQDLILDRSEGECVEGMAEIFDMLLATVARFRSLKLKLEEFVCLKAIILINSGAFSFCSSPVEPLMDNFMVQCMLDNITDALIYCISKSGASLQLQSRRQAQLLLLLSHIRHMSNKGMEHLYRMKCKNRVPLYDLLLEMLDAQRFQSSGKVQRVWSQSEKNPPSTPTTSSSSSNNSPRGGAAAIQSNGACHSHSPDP
Outline: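 After 24 h compound exposure, RNA from transfected HepG2 cells was reverse-transcribed and reporter transcripts resolved by capillary electrophoresis. The TRANS format reads exogenous zebrafish ER1-Gal4 chimera activity on GAL4-UAS elements; gain of signal against DMSO.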

[2] = target: chicken Estrogen Receptor (ERa), ESR1 (gene 396099) (UniProt P06212); experiment: ATG_chERa_XSP2: Attagene TRANS-FACTORIAL Multi-Species (XSP2) HepG2 Assay for chicken Estrogen Receptor (ERa) (AID 2283817);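 also: actives raise reporter signal above DMSO so AC50 reflects ER activation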
Chain of chicken Estrogen Receptor (ERa), ESR1 (gene 396099) (P06212 whole entry, looked up, the tested form may be a part): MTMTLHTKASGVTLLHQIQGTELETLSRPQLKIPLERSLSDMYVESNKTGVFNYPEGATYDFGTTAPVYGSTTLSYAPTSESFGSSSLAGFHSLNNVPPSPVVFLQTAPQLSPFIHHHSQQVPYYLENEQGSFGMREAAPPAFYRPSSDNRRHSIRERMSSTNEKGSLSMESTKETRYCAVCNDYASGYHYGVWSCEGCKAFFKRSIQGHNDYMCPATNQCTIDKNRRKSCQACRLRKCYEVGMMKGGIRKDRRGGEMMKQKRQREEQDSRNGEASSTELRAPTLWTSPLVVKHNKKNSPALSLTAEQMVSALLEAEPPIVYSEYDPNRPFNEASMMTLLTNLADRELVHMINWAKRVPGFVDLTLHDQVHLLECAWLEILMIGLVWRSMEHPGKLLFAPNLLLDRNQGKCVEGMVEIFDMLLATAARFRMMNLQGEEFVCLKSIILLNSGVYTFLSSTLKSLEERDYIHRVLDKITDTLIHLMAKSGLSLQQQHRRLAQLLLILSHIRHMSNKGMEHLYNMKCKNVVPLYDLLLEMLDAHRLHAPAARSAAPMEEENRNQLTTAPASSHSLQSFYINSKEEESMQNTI
Outline: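 Exogenous chicken ERa-Gal4 chimera activity was assessed in transfected human liver HepG2 cells after 24 h of treatment. Induced reporter mRNA was quantified fluorescently by capillary electrophoresis, with DMSO as baseline.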

[3] = system: frog Estrogen Receptor (ER), gene 398734; experiment: ATG_frER1_XSP2: Attagene TRANS-FACTORIAL Multi-Species (XSP2) HepG2 Assay for frog Estrogen Receptor (ER) (AID 2283821);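 also: hits raise reporter mRNA above DMSO baseline so potency means agonist or activator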
Outline: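 Gain-of-signal mRNA reporter assay, HepG2 human liver cells, 24 h dosing; transcripts read by fluorescent RT-PCR fragment analysis, DMSO as negative control.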

[4] = system: zebrafish Estrogen Receptor (ER2b), gene 317733; experiment: ATG_zfER2b_XSP2: Attagene TRANS-FACTORIAL Multi-Species (XSP2) HepG2 Assay for zebrafish Estrogen Receptor (ER2b) (AID 2283823);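 also: fitted upward as reporter gain over DMSO so potency reflects activation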
Outline: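 Transcriptional induction measured as reporter mRNA (RT-PCR, fluorescent capillary electrophoresis) in transiently transfected HepG2 cells after 24 h dosing; DMSO served as negative control and baseline.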

[5] = ATG_M_32_XSP2: Attagene TRANS-FACTORIAL Multi-Species (XSP2) HepG2 Assay for M19 Transcription Factor (Internal Marker) (AID 2283826)
Outline: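 An internal background marker among multiplexed transfected reporters in HepG2 liver cells was measured 24 h after dosing. Androgen receptor stimulation came from 3 nM 6-alpha-fluorotestosterone and 1.5 nM norgestrel.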

[6] = system: frog Estrogen Receptor (ER2), gene 100174814; experiment: ATG_frER2_XSP2: Attagene TRANS-FACTORIAL Multi-Species (XSP2) HepG2 Assay for frog Estrogen Receptor (ER2) (AID 2283828)
Outline: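 Induction of reporter mRNA, baseline set by DMSO, is the endpoint. The panel was run in transfected HepG2 cells over 24 h, with 3 nM 6-alpha-fluorotestosterone and 1.5 nM norgestrel present to stimulate androgen receptor.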

[7] = system: chicken Androgen Receptor (AR), gene 422165; experiment: ATG_chAR_XSP2: Attagene TRANS-FACTORIAL Multi-Species (XSP2) HepG2 Assay for chicken Androgen Receptor (AR) (AID 2283819);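 also: hits raise reporter mRNA above DMSO so potency is for activation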
Outline: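 Readout is reporter mRNA induction via RT-PCR/capillary electrophoresis after 24 h chemical exposure, positive direction relative to DMSO. Transiently transfected HepG2 express chimeric chicken AR–GAL4; AR stimulated by 3 nM 6-alpha-fluorotestosterone and 1.5 nM norgestrel.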

[8] = system: zebrafish Androgen Receptor (AR), gene 100005148; experiment: ATG_zfAR_XSP2: Attagene TRANS-FACTORIAL Multi-Species (XSP2) HepG2 Assay for zebrafish Androgen Receptor (AR) (AID 2283825);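 also: hits raise reporter mRNA above DMSO so AC50 reflects agonist-type gain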
Method: (§1) ATG_XSP2_multi-species_TRANS is a cell-based, multiplexed assay created by modifying the existing Attagene TRANS-FACTORIAL system to include a panel of nuclear receptors from some or all the following species: human (Homo sapiens), mouse (Mus musculus), frog (Xenopus laevis), zebrafish (Danio rerio), chicken (Gallus gallus), and turtle (Chrysemys picta). The ECOTOX-FACTORIAL format uses HepG2, a human liver cell line, with measurements taken at 24 hours after chemical dosing in a 24-well plate. Xsp2 included 3 nM 6-alpha-fluorotestosterone and 1.5 nM norgestrel to stimulate the androgen receptor.ATG_zfAR_XSP2 is one of 29 assay components measured or calculated from the ATG_XSP2_multi-species_TRANS assay. It is designed to make measurements of mRNA induction, a form of inducible reporter, as detected with fluorescence intensity signals by Reverse transcription polymerase chain reaction (RT-PCR) and Capillary electrophoresis technology.The assay endpoint ATG_zfAR_XSP2 was analyzed in the positive analysis fitting direction relative to DMSO as the negative control and baseline of activity. […] Furthermore, this assay endpoint can be referred to as a primary readout, because this assay has produced multiple assay endpoints where this one serves a reporter gene function. […]

[9] = ATG_M_19_XSP2: Attagene TRANS-FACTORIAL Multi-Species (XSP2) HepG2 Assay for M32 Transcription Factor (Internal Marker) (AID 2283822)
Method: as §1, with “receptor.ATG_M_19_XSP2” for “receptor.ATG_zfAR_XSP2”, “technology.This” for “technology.The”, “endpoint, ATG_M_19_XSP2,” for “endpoint ATG_zfAR_XSP2”, “secondary” for “primary”, “background control” for “reporter gene”

[10] = target: Estrogen receptor (Homo sapiens) (UniProt P03372); experiment: ATG_hERa_XSP2: Attagene TRANS-FACTORIAL Multi-Species (XSP2) HepG2 Assay for human Estrogen Receptor (ERa) (AID 2283827)
Chain of Estrogen receptor (Homo sapiens) (P03372 whole entry, looked up, the tested form may be a part): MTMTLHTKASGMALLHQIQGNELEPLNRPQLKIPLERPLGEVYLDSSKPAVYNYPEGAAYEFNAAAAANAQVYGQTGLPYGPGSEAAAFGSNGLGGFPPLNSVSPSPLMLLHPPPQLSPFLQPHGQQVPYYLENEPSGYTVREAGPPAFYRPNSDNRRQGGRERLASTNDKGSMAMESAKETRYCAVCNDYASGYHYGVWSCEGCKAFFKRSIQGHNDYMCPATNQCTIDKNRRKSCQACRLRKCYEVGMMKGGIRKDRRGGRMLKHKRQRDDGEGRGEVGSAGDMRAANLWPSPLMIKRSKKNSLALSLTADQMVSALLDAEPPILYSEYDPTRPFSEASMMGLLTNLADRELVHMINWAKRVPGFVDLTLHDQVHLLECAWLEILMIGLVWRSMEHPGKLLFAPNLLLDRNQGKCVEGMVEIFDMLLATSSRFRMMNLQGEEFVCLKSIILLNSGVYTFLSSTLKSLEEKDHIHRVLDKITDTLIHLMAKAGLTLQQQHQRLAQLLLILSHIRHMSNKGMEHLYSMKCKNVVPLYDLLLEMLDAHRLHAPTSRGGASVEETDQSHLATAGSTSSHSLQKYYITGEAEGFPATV
Outline: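 Trans-activation of exogenous human ERa-Gal4 chimera read in HepG2 as reporter transcript after 24 h exposure; medium included 3 nM 6-alpha-fluorotestosterone and 1.5 nM norgestrel. Quantified by RT-PCR with capillary electrophoresis, positive-direction fitting against DMSO.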

Measured: AC50

CCOP(=O)(NC(C)C)Oc1ccc(SC)c(C)c1 (stereo not drawn)
inactive: [1] | [2] | [5]
active: [2] 31.1 µM | [3] 148 µM and 8.45 µM | [4] 65.5 µM and 43.8 µM | [6] 100 µM and 69 µM

CCC(=O)Nc1ccc(Cl)c(Cl)c1
inactive: [1] | [2] | [3] | [4] | [6]
active: [3] 38 µM | [4] 170 µM

CCc1cccc(C)c1N(C(=O)CCl)C(C)COC (stereo not drawn)
inactive: [1] | [2] | [7] | [4] | [5] | [6]

CCC(CC)Nc1c([N+](=O)[O-])cc(C)c(C)c1[N+](=O)[O-]
inactive: [1] | [5]
active: [1] 7.37 µM | [2] 5.63 µM and 4.3 µM | [3] 3.96 µM and 5.7 µM | [4] 18.1 µM and 7.12 µM | [6] 8.22 µM and 4.99 µM

CCOP(=S)(OCC)Oc1ccc2c(C)c(Cl)c(=O)oc2c1
active: [4] 100 µM
inactive: [2] | [3] | [5]

COc1ccc(C(=CC(=O)N2CCOCC2)c2ccc(Cl)cc2)cc1OC
inactive: [1] | [2] | [3] | [8] | [6]
active: [1] 58.2 µM | [4] 100 µM and 54.2 µM | [6] 52.4 µM

CCCOCC(=Nc1ccc(Cl)cc1C(F)(F)F)n1ccnc1
inactive: [1] | [2] | [3] | [5] | [6]
active: [4] 39.8 µM

C#CCC1=C(C)C(OC(=O)C2C(C=C(C)C)C2(C)C)CC1=O (stereo not drawn)
inactive: [1] | [3] | [4] | [6]

Nc1c(Cl)cc([N+](=O)[O-])cc1Cl
inactive: [1] | [2] | [3] | [9] | [5] | [6]
active: [2] 26.8 µM | [4] 25.3 µM and 49.6 µM | [10] 10.9 µM and 17.4 µM

C#CC(C)(C)NC(=O)c1cc(Cl)cc(Cl)c1
active: [2] 3.34 µM | [3] 27.6 µM
inactive: [4] | [5] | [6]
